For experiment [1], the target named is Single-stranded DNA cytosine deaminase (Homo sapiens) (UniProt Q9GZX7). Description: Validation qHTS assay for inhibitors of Activation Induced Cytidine Deaminase (AID): AID signal (AID 1347429). Further: potency means the concentration at half of the fitted maximal effect. On activity change, negative = inhibition: on the % scale 0 is the no-effect control and ±100 the full control effect. In a few lines: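 Compounds (up to 114 uM final) are tested against AID plus UDG using DJC20/DJC23 FRET substrate. Reactions incubate 4 hr at room temperature, receive NaOH for 30 min, and are read at Ex 540/Em 590 nm.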
(In general: qHTS replaces the single test concentration by a dilution series.)

Experiment [2] is described as follows: Primary qHTS for inhibitors of La Crosse Virus (LACV) - induced cell death in SH-SY5Y cells (AID 1508616).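 Further: top concentration of the series differs between compounds; 0% = infected DMSO wells and 100% = uninfected DMSO wells; higher means more rescue of cells from virus-induced death.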 The essentials: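 Screening measures cell viability in LACV-infected SH-SY5Y cultures. Compound was added before virus (0.01 MOI), and ATP was detected by luminescence 6 days later.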
Experiment [3] has as its target Calcium and integrin-binding protein 1 (Homo sapiens) (UniProt Q99828). Description: Validation qHTS for Identification of Calcium Integrin Binding protein 1 (CIB1) Competitor (AID 1508618). Further: on the % scale 0 is the no-effect control and ±100 the full control effect. In a few lines: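 Fluorescence polarization with 1 uM CIB1-GST and 100 nM FITC-alphaIIb peptide in HEPES pH 7.4, NaCl, 5 mM CaCl2, Tween20. Compounds at up to 114 uM final, preincubated with protein 15 min; read after 15 min more at RT.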

Experiment [4] shares this target. As to the kind of experiment: Primary qHTS for Identification of Calcium Integrin Binding Protein 1 (CIB1) Competitor (AID 1508620).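 Further: GST tagged CIB1 binding a fluorescein labelled alphaIIb integrin peptide tracer; top concentration of the series differs between compounds; on the % scale 0 is the no-effect control and ±100 the full control effect.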 The essentials:
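Fluorescence polarization competition: GST-tagged CIB1 (1 uM final) preincubated with compound 15 min at room temperature, then FITC-labelled alphaIIb peptide (100 nM final) added. After 15 min at room temperature, polarization read at Ex 480/Em 540.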

Experiment [5] is described as follows: Primary qHTS for small molecule stabilizers of the endoplasmic reticulum resident proteome: Secreted ER Calcium Modulated Protein (SERCaMP) assay (AID 1508630). Further: potency means the concentration at half of the fitted maximal effect. The essentials:
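The SH-SY5Y reporter protocol was run at 3 concentrations up to 38.3 uM (primary) or 11 concentrations (follow-up): 16 h compound, 100 nM thapsigargin for 4 h, then extracellular luciferase luminescence.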

Experiment [6] can be described thus: A High-Content qHTS Against Drug Library for the Identification of Small Molecules that Inhibit DYT1 Early Onset Primary Dystonia-Associated Cell Pathology (AID 1645839; calls by dose curve; further: series mostly up to about 46 µM). The essentials:
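Cells were seeded and left for 24 h, then dosed with compound alongside tetracycline induction of mutant EGFP-TorsinA. They were incubated for 48 h, fixed in 4% paraformaldehyde, permeabilized and imaged for mislocalization (%pathology) and cell count.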

The nature of experiment [7]: Counterscreen qHTS for small molecule stabilizers of the endoplasmic reticulum resident proteome: GLuc-NoTag assay (AID 1508627). Further: potency means the concentration at half of the fitted maximal effect.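 On activity change, negative = inhibition: SH-SY5Y cells given compound then 100 nM thapsigargin to empty ER calcium; series mostly up to about 76 µM; 0% = thapsigargin alone and -100% = DMSO vehicle control.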 In a few lines: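 Counterscreen line: SH-SY5Y-GLuc-NoTag. Seed, 5 h; compound, 19 h; thapsigargin 100 nM, 4 h; 37C/5% CO2. Readout: secreted GLuc luminescence, coelenterazine 0.07x final, no lysis.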
Experiment [8] addresses Calcium and integrin-binding protein 1 (Homo sapiens) (UniProt Q99828). Description: Confirmatory qHTS for Identification of Calcium Integrin Binding Protein 1 (CIB1) Competitor (AID 1508617). Further: potency means the concentration at half of the fitted maximal effect; nearly all actives have a fitted effect of over 65% in size. The text has this: Assay Provider: Ulhas P. Naik, PhD
Sidney Kimmel Medical College
Thomas Jefferson University, Philadelphia, PA
Primary function of platelets is to maintain hemostasis. At the site of vascular injury, platelets adhere to adhesive proteins such as collagen and von Willebrand factor. Adherent platelets are activated and generate soluble platelet agonists such as thrombin, ADP and thromboxane A2. Following exposure of circulating platelets to these agonists, results in platelet shape change, granule secretion and activation of platelet integrin alphaIIb-beta3. Ligand binding to activated integrin alphaIIb-beta3 triggers outside-in signaling, leading to platelet aggregation, stabilization of platelet plug, and clot retraction. Upon atherosclerotic plaque rupture also causes platelet plug formation, which underlies a number of cardiovascular diseases such as myocardial infraction and stroke. A number of anti-platelet drugs such as aspirin, clopidogrel, prasugrel, vorapaxar, and eptifibatide are currently available to prevent the thrombotic complications. However, these anti-platelet agents have several limitations including inherent variability in individual responses, developing resistance, and serious bleeding side effects. For these reasons they are not suitable for long-term protection. Based on the experiences with current anti-platelet drugs, it appears that the most useful therapeutic approach is to intersect the secondary responses such as integrin outside-in signaling or recruitment of platelets by TxA2 and secreted ADP. Compounds, which can largely preserve the primary hemostatic function of platelets but inhibit secondary response will be most desired therapeutic agents for treatment of cardiovascular disease.
CIB1 is a calcium integrin binding protein, which specifically interact with the alphaIIb subunit of integrin alphaIIb-beta3. […]
To develop fluorescence polarization (FP) assay using fluorescently labeled alphaIIb peptide and CIB1 protein. […]
7; Detection; Ex 480/ Em 540; ViewLux Fluorescence Read […]

Experiment [9] in a line: Cell Viability qHTS for small molecule stabilizers of the endoplasmic reticulum resident proteome (AID 1508629).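 Further: human SH-SY5Y neuroblastoma cells carrying the GLuc-SERCaMP reporter; compound exposure about 46 h in total before the viability read; on the % scale 0 is the no-effect control and ±100 the full control effect.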 The conditions noted are these: cell viability counter-screen, 100 nM thapsigargin for final 4 h.
Experiment [10] can be described thus: Confirmatory qHTS for small molecule stabilizers of the endoplasmic reticulum resident proteome: Secreted ER Calcium Modulated Protein (SERCaMP) assay (AID 1508628). Further: nearly all actives have a fitted effect of over 40% in size. Further: potency means the concentration at half of the fitted maximal effect. In a few lines: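 GLuc-SERCaMP-expressing SH-SY5Y cells, pretreated 16 h with compound, are challenged with thapsigargin to empty ER calcium stores; after 4 h, coelenterazine is added directly to the medium and luminescence is imaged.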

Unmarked numbers belong to inactive results. Records with an inconclusive call do not appear. Activity calls are given as the source filed them. Unless noted, the call rests on the fitted dose curve; in most records, active means well fitted curve in the direction sought with a large enough effect; inconclusive means small, poorly fitted or top-dose-only effect, or another doubt; inactive means no such curve, though single readings can be large; an effect the other way counts as inactive or inconclusive.

Chain of Single-stranded DNA cytosine deaminase (Homo sapiens) (Q9GZX7 whole entry, looked up): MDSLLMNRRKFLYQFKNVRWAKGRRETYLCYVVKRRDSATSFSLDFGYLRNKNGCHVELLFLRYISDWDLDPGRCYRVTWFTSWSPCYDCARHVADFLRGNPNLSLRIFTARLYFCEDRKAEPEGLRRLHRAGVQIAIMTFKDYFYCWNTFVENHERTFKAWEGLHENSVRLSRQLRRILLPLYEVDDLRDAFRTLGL
Chain of Calcium and integrin-binding protein 1 (Homo sapiens) (Q99828 whole entry, looked up): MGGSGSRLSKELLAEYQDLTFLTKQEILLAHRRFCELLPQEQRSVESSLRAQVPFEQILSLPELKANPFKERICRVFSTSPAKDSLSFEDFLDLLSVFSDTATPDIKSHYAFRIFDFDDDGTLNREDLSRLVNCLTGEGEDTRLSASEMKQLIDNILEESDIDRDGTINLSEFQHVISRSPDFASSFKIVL

Turning to `CNC(=O)Oc1ccc2c(c1)[C@]1(C)CCN(C)[C@@H]1N2C`, the Potency entry in experiment [1], in experiment [5] and in experiment [6] was “inactive” in each case. For the same molecule, the result in experiment [2], in experiment [3] and in [4] was inactive.
`Nc1cc(=O)[nH]c(N)n1`: the Potency result in [1], in [5] and in experiment [6] was “inactive” in each case. The molecule was called inactive in [2], in [3] and in experiment [4].
Take `CSc1ccc2c(c1)N(CCC1CCCCN1C)c1ccccc1S2` (stereo unspecified): in experiment [1], the Potency entry was “inactive”. The call in experiment [2], in experiment [3] and in experiment [4] was inactive. For the same molecule, the Potency in experiment [7] was 50.1 µM (active).
With `C=Cc1c(C)c2cc3[nH]c(cc4nc(cc5nc(cc1[nH]2)C(C)=C5CCC(=O)O)C(CCC(=O)O)=C4C)c(C)c3C=C`, the Potency entry in experiment [1], in [5] and in experiment [6] was “inactive” throughout. In addition, in experiment [2], the molecule was called inactive. The Potency in experiment [8] was 25.1 µM (active).
Take `OCc1cc(C(O)CNCCCCCCOCCCCc2ccccc2)ccc1O` (stereo unspecified): the Potency entry in [1] and in experiment [5] was “inactive” in each case. Moreover, the call in experiment [2], in [3] and in experiment [4] was inactive.
As for `CC(C(O)c1ccc(O)cc1)N1CCC(Cc2ccccc2)CC1` (stereo unspecified), the Potency entry in experiment [1], in experiment [7] and in [5] was “inactive” throughout. For the same molecule, the call in experiment [2], in experiment [3] and in experiment [4] was inactive.
In the case of `Cc1cc(N)c2ccccc2[n+]1CCCCCCCCCC[n+]1c(C)cc(N)c2ccccc21`, the Potency in experiment [1] was 50.1 µM (active). The call in experiment [2], in experiment [3] and in experiment [4] was inactive. Besides, in experiment [5], the Potency result is “inactive”.
As for `CCCn1cnc2c1c(=O)n(CCCCC(C)=O)c(=O)n2C`, the Potency entry in experiment [1], in [5] and in experiment [6] was “inactive” throughout. The molecule was classed as inactive in experiment [2], in [3] and in [4].
With `CCN(CC)CCNC(=O)c1cc(Cl)c(N)cc1OC`, the Potency entry in experiment [1] and in [5] was “inactive” each time. In addition, the outcome in experiment [2], in experiment [3] and in [4] was inactive.
As for `COCCOC(=O)C1=C(C)NC(C)=C(C(=O)OC/C=C/c2ccccc2)C1c1cccc([N+](=O)[O-])c1` (stereo unspecified), the Potency result in experiment [1] and in [5] was “inactive” each time. Further, the outcome in experiment [2], in experiment [3] and in [4] was inactive.
Regarding `CN(C)CCCN1c2ccccc2Sc2ccc(Cl)cc21`, the Potency entry in experiment [1] and in [5] was “inactive” each time. Further, the result in experiment [2], in [3] and in experiment [4] was inactive.
With `Nc1ncnc2c1ncn2[C@@H]1O[C@H](CO)[C@@H](O)[C@H]1O`, the Potency entry in experiment [1], in [5] and in experiment [6] was “inactive” throughout. Moreover, the outcome in experiment [2], in experiment [3] and in experiment [4] was inactive.
With `CC1=C(CC(=O)O)c2cc(F)ccc2/C1=C\c1ccc(S(C)(=O)=O)cc1`, the Potency entry in experiment [1] and in experiment [5] was “inactive” in each case. For the same molecule, the result in experiment [2], in experiment [3] and in experiment [4] was inactive.
For `CC(C)C(=O)c1c(C(C)C)nn2ccccc12`, the Potency result in [1], in experiment [5] and in [6] was “inactive” throughout. Further, the outcome in experiment [2], in [3] and in [4] was inactive.
Turning to `CC(CN(C)C)CN1c2ccccc2CCc2ccccc21` (stereo unspecified), the Potency entry in experiment [1] is “inactive”. Moreover, the outcome in [2], in [3] and in experiment [4] was inactive.
As to `NC(=O)c1ncn([C@@H]2O[C@H](CO)[C@@H](O)[C@H]2O)n1`, the Potency entry in experiment [1] and in experiment [5] was “inactive” throughout. For the same molecule, the result in experiment [2], in experiment [3] and in experiment [4] was inactive.
As to `CC(C)NC[C@H](O)c1ccc(O)c(O)c1`, the Potency result in [1] and in experiment [5] was “inactive” each time. Besides, the result in experiment [2] and in experiment [3] was inactive.
Turning to `CC(C)(C)c1onc(OCP(=O)(O)O)c1CC(N)C(=O)O` (stereo unspecified), the Potency entry in experiment [1] and in experiment [5] was “inactive” in each case. In addition, the result in experiment [2] and in experiment [3] was inactive.
Take `CCN(CC)C(C)CN1c2ccccc2Sc2ccccc21` (stereo unspecified): the Potency result in [1], in experiment [5] and in experiment [6] was “inactive” throughout. In addition, the molecule was classed as inactive in [2], in experiment [3] and in experiment [4].
As to `CN(C)CCOC(C)(c1ccccc1)c1ccccn1` (stereo unspecified), the Potency result in experiment [1], in [5] and in [6] was “inactive” each time. In addition, the molecule was called inactive in experiment [2], in experiment [3] and in [4].
For `C[C@](N)(Cc1ccc(O)cc1)C(=O)O`, the Potency result in experiment [1] and in [5] was “inactive” each time. The result in [2] and in [3] was inactive. Besides, the activity change, negative = inhibition in experiment [4] is 5.16% [at 12.4 µM]. The % pathology change, negative = correction in experiment [6] was 14.7% [at 4.63 µM].
Turning to `C#CCN(C)Cc1ccccc1`, the Potency result in [1] and in experiment [6] was “inactive” each time. The molecule was classed as inactive in experiment [2], in experiment [3] and in [4].
Consider `O=C1N=C(O)CN1/N=C/c1ccc(-c2ccc([N+](=O)[O-])cc2)o1`, for which the Potency result in experiment [1], in experiment [7] and in experiment [6] was “inactive” each time. Further, the outcome in experiment [2], in experiment [3] and in [4] was inactive. For the same molecule, the max response in [9] is 30.6%. The Potency in experiment [5] is 14.1 µM (active).
Consider `C[C@]12C[C@H](O)[C@H]3[C@@H](CCC4=CC(=O)CC[C@@]43C)[C@@H]1CC[C@@H]2C(=O)CO`, for which the Potency result in experiment [1], in experiment [5] and in experiment [6] was “inactive” each time. Also, the molecule was classed as inactive in experiment [2], in [3] and in experiment [4].
Regarding `CN1CCN(C2Cc3ccccc3Sc3ccc(Cl)cc32)CC1` (stereo unspecified), the Potency entry in experiment [1] is “inactive”. For the same molecule, the molecule was called inactive in [2], in experiment [3] and in [4]. In experiment [10], the Potency was 17.8 µM (active).
For `CC1=C(/C=C/C(C)=C/C=C/C(C)=C/C(=O)O)C(C)(C)CCC1`, the Potency entry in [1] and in [5] was “inactive” each time. For the same molecule, the result in [2], in [3] and in experiment [4] was inactive.
Regarding `CC(C)(C)[C@]1(O)CCN2C[C@H]3c4ccccc4CCc4cccc(c43)[C@@H]2C1`, the Potency result in experiment [1] is “inactive”. For the same molecule, the call in experiment [2] and in experiment [3] was inactive. Besides, the Potency in experiment [10] is 12.6 µM (active). Also, the max response in experiment [9] is 16.4%.
Take `C[C@]12CC[C@@H]3c4ccc(O)cc4CC[C@H]3[C@@H]1CCC2=O`: the Potency entry in experiment [1], in experiment [5] and in experiment [6] was “inactive” each time. For the same molecule, the molecule was classed as inactive in experiment [2], in experiment [3] and in experiment [4].
Regarding `CN(C)CCC=C1c2ccccc2CCc2ccccc21`, the Potency entry in [1] and in [10] was “inactive” in each case. Further, the call in experiment [2], in experiment [3] and in experiment [4] was inactive.

For the origin of these results see PubChem BioAssay (NCATS).
